Screening results deposited in PubChem by National Center for Advancing Translational Sciences (NCATS).
ATXN2 expr inh: Primary qHTS for Inhibitors of ATXN expression; HEK-293 ATXN2-luciferase reporter, luminescence, 24 h; Potency, µM (titrated, usually from 57 µM), actives largely listed as inhibitors; 360,000 tested, 0.72% active; AID 1745845, 2022; further: nearly all actives have a fitted effect of over 55% in size
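qHTS (up to 57 uM final) was run with 24 h compound exposure of reporter cells at 37 °C. Each well was multiplexed: SteadyGlo luminescence measured ATXN2-luciferase expression after a fluorogenic Gly-Phe-AFC viability readout (25 uM final).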
TGFb inhibitor: qHTS for Inhibitors of TGF-b | 410,000 tested, 1.2% active | Potency, µM (series often up to 46.1 µM), usual class: inhibitors | HepG2 CAGA-GFP TGF-b/SMAD3 reporter, GFP fluorescence, 18 h; TGF-beta stimulated, 500 pg/mL final | AID 588855, 2011; further: nearly all actives have a fitted effect of over 65% in size
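Read-out: total well GFP (ex488/em500-530) summed from mean per-cell fluorescence. Cells: HEPG2 CAGA-GFP, 1% FBS DMEM, 18 h at 37 degrees C with 500 pg/mL final TGF-beta. Unstimulated wells served as the full-inhibition control; stimulated DMSO wells = 0%.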
DT40 TDP1 CPT: qHTS for Inhibitors of human tyrosyl-DNA phosphodiesterase 1 (TDP1): qHTS in cells in presence of CPT | Potency, µM (titrated, usually from 46.2 µM), most hits filed as inhibitors | chicken DT40 Tdp1-/-;hTDP1 cells + 20 nM CPT, ATP luminescence, 48 h | 420,000 tested, 12% active; further: nearly all actives have a fitted effect of over 55% in size
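Cell growth measured by CellTiter-Glo luminescence after a minimum 48 h, 37 C compound exposure with 20 nM CPT in Tdp1-knockout DT40 cells stably expressing hTDP1, seeded 400/well; qHTS titration format.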
S2 tox: Viability Counterscreen for Primary qHTS for Inhibitors of ATXN expression; S2 cells (HEK-293 line with an ATXN2-luciferase reporter) viability, CellTiter-Fluor protease fluorescence, 24 h; Potency, µM (doses to about 56.7 µM), most hits filed as cytotoxic; 400,000 tested, 0.49% active; AID 651635, 2014; further: nearly all actives have a fitted effect of over 40% in size
TDP1 cell noCPT: qHTS for Inhibitors of human tyrosyl-DNA phosphodiesterase 1 (TDP1): qHTS in cells in absence of CPT; DT40 Tdp1-/- hTDP1 cells, no CPT, ATP luminescence, 48 h; 420,000 tested, 15% active; Potency, µM (titrated, usually from 46.2 µM), hits mostly inhibitors; further: nearly all actives have a fitted effect of over 55% in size
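Compound effects on proliferation are scored in DT40 Tdp1-/-;hTDP1 cells in the absence of CPT. ATP levels (CellTiter-Glo luminescence) are recorded after a ≥48 hr, 37 °C incubation.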
HepG2 tox: qHTS for Inhibitors of TGF-b: Cytotox Counterscreen | 410,000 tested, 0.76% active | AID 588856, 2011 | HepG2 CAGA-GFP viability, ATP luminescence, 18 h | Potency, µM (highest dose often 46.1 µM), hits mostly cytotoxic
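HepG2 CAGA-GFP cells (1000/well, DMEM with 1% FBS) received compound, then TGF-beta at 500 pg/mL final, and were incubated 18 hours at 37 degrees C. Viability was read by CellTiter-Glo luminescence. Media-only wells were set as complete cell-killing and DMSO as no toxicity.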
Each line names hits and unclear results; the compound was inactive in the other large screens. Most compounds without a hit are left out; they make up all but 17% or so of the library. The call rests on the fitted dose curve; in most records, active means well fitted curve in the direction sought with a large enough effect; inconclusive means small, poorly fitted or top-dose-only effect, or another doubt; inactive means no such curve, though single readings can be large; an effect the other way counts as inactive or inconclusive.

CCCC(=O)Nc1cc(S(=O)(=O)N(CC)CC)ccc1Cl	TDP1 cell noCPT inconclusive
CCCNC(=O)Cn1cnc2sc(C(=O)N3CCN(Cc4ccc5c(c4)OCO5)CC3)c(C)c2c1=O	none
CCc1nc2ccc(C(=O)NCc3ccc4c(c3)OCO4)cn2c1N(C)Cc1cccs1	ATXN2 expr inh inconclusive, DT40 TDP1 CPT inconclusive, S2 tox inconclusive, TDP1 cell noCPT 16µM
CC(=O)Nc1ccc(NC(=O)CSc2cn(CC(=O)N(C(C)C)C(C)C)c3ccccc23)cc1	TDP1 cell noCPT inconclusive (no result: ATXN2 expr inh, S2 tox)
Cc1nc(N2CCN(c3ccccn3)CC2)c2c(C)c(C(=O)N3CCN(c4cccc(Cl)c4)CC3)sc2n1	DT40 TDP1 CPT 15µM, TDP1 cell noCPT 21µM
Cc1ccc(S(=O)(=O)N2CCC(C(=O)N3CCCC(C(F)(F)F)C3)CC2)cc1C (centres undefined)	DT40 TDP1 CPT inconclusive
COc1ccc(Nc2ncc3c(n2)CCN(Cc2cccc(F)c2F)C3)c(OC)c1	DT40 TDP1 CPT 25.9µM, TDP1 cell noCPT 20.6µM
CC1C(=O)N(S(=O)(=O)c2ccc([N+](=O)[O-])cc2)[C@H]1c1ccc2ccccc2c1 (some centres undefined)	none (no result: ATXN2 expr inh, DT40 TDP1 CPT, S2 tox, TDP1 cell noCPT)
Cc1ccc(CNC(=O)CSC2=Nc3ccccc3N=C(c3ccc(F)cc3)C2)cc1	TGFb inhibitor inconclusive
CC(C)c1nc2c(c(=O)c3ccccc3n2C)c(=O)n1-c1ccc(F)cc1	DT40 TDP1 CPT 15µM, TDP1 cell noCPT 12µM
COc1ccc(-c2nc3scc(CCNS(=O)(=O)c4cccs4)n3n2)cc1	DT40 TDP1 CPT 20.6µM, TDP1 cell noCPT 18.4µM (no result: ATXN2 expr inh, S2 tox)
O=C(C[n+]1cccc(C(=O)Nc2ccccc2)c1)c1ccc([N+](=O)[O-])cc1	TGFb inhibitor inconclusive, DT40 TDP1 CPT inconclusive, TDP1 cell noCPT inconclusive
CCOc1ccc(C2=Nn3c(nnc3-c3ccc(OC)cc3)SC2)cc1	TGFb inhibitor inconclusive, DT40 TDP1 CPT 2.06µM, TDP1 cell noCPT 2.59µM
CC(C)(CO)C(O)C(=O)NCCCO (centres undefined)	none
COc1ccc(NC(=O)C2CC(c3ccccc3Cl)=NO2)cc1 (centres undefined)	none
O=C(c1cc(F)ccc1F)C1CCCN(C(=O)CCN2CCCCO2)C1 (centres undefined)	none
CC(C)COc1ccc(C(=O)Nc2ccc(N3CCOCC3)cc2N2CCOCC2)cc1	DT40 TDP1 CPT 18µM, TDP1 cell noCPT 16µM
O=C(OCc1cc(=O)n2c(n1)sc1ccccc12)c1ccc(O)cc1	none
CCCC12CN3CC(C)(CN(C1)C3c1cccs1)C2=O (centres undefined)	none
O=C1c2ccc(Cl)cc2S(=O)(=O)c2cccc(C(=O)N3CCC(Cc4ccccc4)CC3)c21	ATXN2 expr inh inconclusive, TGFb inhibitor inconclusive, DT40 TDP1 CPT inconclusive, TDP1 cell noCPT 23.1µM (no result: S2 tox)
CCN(CC1CCCN(CCc2cccc(F)c2)C1)C(=O)c1ccoc1C (centres undefined)	none (no result: ATXN2 expr inh)
COc1ccc(S(=O)(=O)N2CCN(C(=O)CSC(=S)N3CCCC3)CC2)cc1	TGFb inhibitor inconclusive, TDP1 cell noCPT inconclusive, HepG2 tox 16µM (no result: ATXN2 expr inh)
CCCn1cc(S(=O)(=O)c2ccc(Cl)cc2)c(=O)c2cc(OC)ccc21	DT40 TDP1 CPT 16µM, TDP1 cell noCPT 23µM
O=C(Nc1ccncc1)Nc1ccc(Cl)cc1Cl	DT40 TDP1 CPT 18µM, TDP1 cell noCPT inconclusive
Nc1nn(-c2ccccc2)nc1C(=O)OCc1ccc(Cl)cc1	none
CC(C)(C)c1ccc(C(=O)NCC2CCCN2S(=O)(=O)c2ccccc2)cc1 (centres undefined)	DT40 TDP1 CPT 8.2µM, TDP1 cell noCPT 12µM
CCCCn1ccnc1C(=O)c1cc(S(=O)(=O)N2CCOCC2)ccc1C	DT40 TDP1 CPT 12µM, TDP1 cell noCPT 10µM
COCc1c(C(=O)N2CCCCC2c2cccnc2)cnn1-c1ncc2c(n1)-c1ccccc1CCC2 (centres undefined)	S2 tox inconclusive, TDP1 cell noCPT inconclusive (no result: ATXN2 expr inh, TGFb inhibitor, HepG2 tox)
COc1ccccc1CCC(=O)Nc1cccc(S(=O)(=O)N2CCCC2)c1	DT40 TDP1 CPT inconclusive, TDP1 cell noCPT inconclusive
S=Cc1nc2ccccc2[nH]1	DT40 TDP1 CPT inconclusive, TDP1 cell noCPT inconclusive (no result: ATXN2 expr inh, S2 tox)
Cc1ccccc1OCCC(=O)Nc1ccc(S(=O)(=O)N2CCCC2)cc1	DT40 TDP1 CPT 21µM, S2 tox inconclusive, TDP1 cell noCPT 15µM (no result: ATXN2 expr inh)
Cc1ccn2cc(-c3cccc(S(=O)(=O)N4CCCC4)c3)nc2c1	DT40 TDP1 CPT 18.4µM, S2 tox inconclusive, TDP1 cell noCPT 23.1µM
O=C(NCc1nc2ccccc2[nH]1)c1ccco1	none
CC1(C(=O)O)CCCN1C(=O)c1cccc(OC(F)(F)F)c1 (centres undefined)	none
O=C(Nc1ccc(O)c2c(=O)cc(-c3cccc(Cl)c3)oc12)c1cccc(Cl)c1	TGFb inhibitor inconclusive, DT40 TDP1 CPT 7.31µM, TDP1 cell noCPT 8.2µM
CCCCC(=O)N1CC(=O)Nc2ccc(F)cc2C1c1ccccc1 (centres undefined)	none
COc1ccc(NC(=O)c2ccco2)cc1NC(=O)COc1ccccc1Cl	DT40 TDP1 CPT 6.5µM, TDP1 cell noCPT inconclusive (no result: ATXN2 expr inh, S2 tox)
CCC(OC(C)=O)c1cc2c(cc1[N+](=O)[O-])OCCO2 (centres undefined)	none (no result: ATXN2 expr inh)
CCn1nc(-c2ccc(C)cc2)nc2c(=O)n(C)c(=O)nc1-2	TGFb inhibitor 0.5µM, DT40 TDP1 CPT 1.6µM, TDP1 cell noCPT 2.2µM, HepG2 tox 0.71µM (no result: ATXN2 expr inh, S2 tox)
O=S(=O)(Nc1c(O)ccc2ccccc12)c1ccccc1	TGFb inhibitor inconclusive, DT40 TDP1 CPT inconclusive, TDP1 cell noCPT 16µM (no result: ATXN2 expr inh)
CCOC(=O)CN1C(=O)C(Sc2n[nH]c(-c3ccccc3)n2)CCc2ccccc21 (centres undefined)	DT40 TDP1 CPT 21µM, TDP1 cell noCPT 21µM
COc1ccc(Nc2ncc3c(n2)CCN(Cc2ccc(Br)s2)C3)c(OC)c1	DT40 TDP1 CPT 20.6µM, TDP1 cell noCPT 13µM
Cc1ccc(C)c(S(=O)(=O)N2CCN(C(=O)Cc3ccccc3)CC2)c1	TDP1 cell noCPT inconclusive
Cc1ccc(C)c(N2CCN(C(=O)CCC(=O)N3CCOc4ccc(Cl)cc43)CC2)c1	ATXN2 expr inh inconclusive, TGFb inhibitor inconclusive, DT40 TDP1 CPT 14.6µM, S2 tox inconclusive, TDP1 cell noCPT 25.9µM
CC1(C(=O)NCc2ccccc2)CN(S(C)(=O)=O)CC(=O)N1CCc1c[nH]c2ccccc12 (centres undefined)	DT40 TDP1 CPT 13µM (no result: ATXN2 expr inh, TGFb inhibitor, S2 tox, HepG2 tox)
CCCCCSc1nc2c(c(=O)[nH]c(=O)n2C)n1CCc1ccccc1	DT40 TDP1 CPT inconclusive, S2 tox inconclusive, TDP1 cell noCPT inconclusive
C[C@@H]1CN([C@@H](C)CO)C(=O)CCCn2nncc2CO[C@H]1CN(C)C(=O)c1ccc2ccn(C)c2c1	none
